Results: PubChem BioAssay (NCI)
Compounds without any hit were thinned out: in the full panel of roughly 83,000, 20% have a hit.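 Each cell line was grown in a 96-well plate and treated with one concentration of compound for 48 hours. Values below 10 were considered active.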 A number with no mark means an inactive call. Calls of active or inactive are those of the source.

Tested on: HL-60(TB) leukemia
Assay: NCI-60 one-dose screen, 48 h (100 = growth as untreated, 0 = no growth, -100 = all killed)
Details: 10 µM unless noted

Which growth does the source give for CCOC(=O)/C=C/C(=O)[C@H](CC(C)C)NC(=O)[C@H](Cc1ccccc1)NC(=O)OCc1ccccc1 here?
Its growth is 25.9%.

How did the growth turn out when CCCCC[n+]1ccc(SCC(=O)N(C)c2ccc(Oc3ccccc3)cc2)c2ccccc21 was run?
Its growth is 3.74% (active).

Which growth does the source give for Nc1ccc(C(=O)CSc2nc3ccccc3[nH]2)cc1 here?
The growth was 95.3%.

With CCCNC(=O)c1ccc(S(N)(=O)=O)cc1 as the compound, how does the growth read?
The growth was 133%.

COc1ccc(Nc2ccnc(NCCCNc3ccnc4cc(Cl)ccc34)n2)cc1 was tested. Which growth did it give?
The growth was -68.6% (active).

Which growth does the source give for COc1ccc(Cn2c(Br)c3c(c2Br)-c2nc(N)sc2CC3)cc1 here?
Its growth is -16% (active).

How did the growth turn out when Nc1ccc(C(=O)c2ccc(N)c(Br)c2)cc1Br was run?
The growth was -16.5% (active).

O=C(/C=C\c1cccc([N+](=O)[O-])c1)c1ccccc1 was tested. Which growth did it give?
Its growth is -43.8% (active).

With COc1ccc(-c2nc3sccn3c2/C=C/C(=O)c2cc(OC)c(OC)c(OC)c2)cc1 as the compound, how does the growth read?
Its growth is 56.5%.

CC12CCC(O)CC1=CCC1C2CCC2(C)C3=NN=CC3CC12 (stereo not given) was tested. Which growth did it give?
Its growth is 103%.

Which growth does the source give for CC(C)(C)[Si](C)(C)OC1[C@@H](CNC(=O)NC(=O)CCl)O[C@@H](n2cnc3c(N)ncnc32)[C@H]1O[Si](C)(C)C(C)(C)C (stereo not given in full) here?
Its growth is -64.2% (active).

With Cc1ccc(-n2nnnc2N)c(C)c1 as the compound, how does the growth read?
The growth was 117%.

For Cc1ccc[n+](CCC(N)=O)c1, which growth is on record?
Its growth is 86.6%.

With O=C(O)c1ccc(-n2cc(/C=N/Nc3ccc(Cl)cc3)c(-c3ccc(F)c(F)c3)n2)cc1 as the compound, how does the growth read?
The growth was 27.1%.

c1ccc2[nH]c(Cc3nc4ccccc4[nH]3)nc2c1 was tested. Which growth did it give?
Its growth is 75.6%.

How did the growth turn out when N#CSCC1CC(O)(c2ccccc2)CC(c2ccc(Cl)cc2)O1 (stereo not given) was run?
Its growth is -30.9% (active).

How did the growth turn out when CCOC(=O)[C@@H](C)C[C@H](Cc1ccccc1)NC(=O)c1csc([C@@H](C[C@H](C(C)C)N(C)C(=O)[C@@H](NC(=O)[C@H]2C[C@H](O[Si](C)(C)C(C)(C)C)CCN2C)C(C)C)OC(C)=O)n1 was run?
The growth was -36.9% [9.25 µM] (active).

Cc1ccc(NC(=O)N[C@@H](Cc2cc(F)cc(F)c2)C(=O)N[C@@H]2C(=O)N3CCC[C@H]3C(=O)N3CCCC[C@H]3C(=O)N[C@@H](C)C(=O)N3C[C@H](C)C[C@H]3C(=O)O[C@H]2C)cc1 was tested. Which growth did it give?
Its growth is 11.6%.

How did the growth turn out when O=C(O)c1ccccc1C(=O)c1ccc(I)cc1 was run?
Its growth is 93.1%.

Which growth does the source give for CCN1C(=O)N(CC)C2C1NN=c1s/c(=C3\C(=O)N(C)c4ccccc43)c(=O)n12 (stereo not given) here?
Its growth is -13% (active).

Which growth does the source give for O=C(COc1ccc(-c2nc3cc(Cl)c(Cl)cc3[nH]2)cc1)N=Nc1c(O)[nH]c2ccccc12 here?
The growth was 68.5%.

With O=C1C(=O)c2ccc(Br)cc2-c2cc(Br)ccc21 as the compound, how does the growth read?
Its growth is -14.5% (active).

How did the growth turn out when CC(=O)c1nn(-c2ccccc2)/c(=N\N=C\c2coc3ccc(F)cc3c2=O)s1 was run?
Its growth is 105%.

For Cc1ccc2c(c1)Nc1ccc(C)cc1C2(C)C, which growth is on record?
Its growth is 81%.

With CCOC(=O)CN1/C(=N/c2sc3c(c2C(=O)OCC)CCN(C(=O)OCC)C3)SC(=O)/C1=C\C(=O)OC as the compound, how does the growth read?
Its growth is 79.9%.

With O=C1/C(=C/c2cc(F)cc(F)c2)Cc2cc(F)cc(F)c21 as the compound, how does the growth read?
Its growth is 122%.

Which growth does the source give for COc1cccc(-c2nn(-c3ccccc3)cc2-c2ccnc(NCCCNC(=O)c3ccccc3)c2)c1 here?
Its growth is 23.8%.

For CC(=O)n1nc(C(=O)OC(C)(C)c2ccccc2)c2ccccc21, which growth is on record?
Its growth is 97.5%.

With CCOC(=O)C#Cc1c(CC(=O)OCC)nnn1[C@H]1O[C@@H](CO)[C@@H]2OC(C)(C)O[C@@H]21 as the compound, how does the growth read?
Its growth is 38%.

How did the growth turn out when CCN(CC)c1ccc(/C=C/C2=[N+](C)c3ccccc3C2(C)C)c(C)c1 was run?
Its growth is -34.7% (active).

O=C(/C=C\c1ccccc1)N1c2ccccc2CC1c1c[nH]c2ccccc12 (stereo not given) was tested. Which growth did it give?
Its growth is 73.5%.

With CC(=O)O[C@H]1CC[C@]2(C)[C@H]3C(=O)C=C4[C@@H]5C[C@](C)(C(=O)N6CCCNCC6)CC[C@]5(C)CC[C@@]4(C)[C@]3(C)CC[C@H]2C1(C)C as the compound, how does the growth read?
The growth was -61.9% (active).

With CC12CCC(CC1)C(C)(C)O2 as the compound, how does the growth read?
Its growth is 103%.

How did the growth turn out when C/C(Cc1ccc(Cl)cc1)=C(\c1ccc(OCCCN(C)C)cc1)c1ccc(OC(=O)Cc2ccccc2)cc1 was run?
Its growth is 88.7%.

How did the growth turn out when COc1cc2c(Oc3ccc(NC(=O)C4(C(=O)Nc5ccc(F)cc5)CC4)cc3F)ccnc2cc1OCCCN1CCOCC1 was run?
Its growth is -21.4% (active).

O=C(Cc1nc2cc(Cl)c(Cl)cc2nc1CC(=O)c1ccccc1)c1ccccc1 was tested. Which growth did it give?
The growth was 29.7%.

With CCOC(=O)c1ccc(Nc2ncnc3ccc(NC(=O)c4ccccc4)cc23)cc1 as the compound, how does the growth read?
The growth was 69.9%.

For CNC(=O)c1cc(Oc2ccc3c(c2)sc2nc(-c4ccc(NC(=O)[C@@H](NC(=O)OC)C(C)C)cc4)cn23)ccn1, which growth is on record?
Its growth is 51.1%.

With CCOc1ccccc1NC(=O)c1cc2ccccc2cc1O as the compound, how does the growth read?
Its growth is 48.8%.

With COc1ccc(/C=C/C(=O)C(CC2CCC2)C(=O)/C=C/c2ccc(OC)c(OC)c2)cc1OC as the compound, how does the growth read?
The growth was -27.5% (active).
